# Data as given in PubChem BioAssay.
# Experiment: Primary imaging screen for DUSP6 inhibitors that restore phospho-Erk in transfected HeLa cells, chemical complementation (AID 609)
# Settings: HeLa MKP-3 transfected, phospho-Erk imaging KS statistic; measured here: cell density z-score; at 10 µM; cells stimulated with TPA for 15 min
row,SMILES,z-score
1,CCOc1cccc(N2C(=O)CC(N(CCc3ccc(OC)c(OC)c3)C(=O)CC)C2=O)c1 (stereo not given),-0.772
2,CCOC(=O)CNC(=O)CNC(=O)c1ccc(OCC(C)C)cc1,0.797
3,COc1cc(C(=O)Nc2ccc(O)cc2C(=O)O)ccc1OC(C)=O,-0.0173
4,Cc1cc(C)n(CC2CC(=O)N(c3ccc(F)c(Cl)c3)C2=O)n1 (stereo not given),-0.992
5,COC(=O)c1ccc(C2/C(=C(\O)c3cccc(OC)c3)C(=O)C(=O)N2CCCN(C)C)cc1 (stereo not given),0.797
6,CCCC(CCC(=O)Nc1ccc(C(=O)OCC)cc1)C(=O)O (stereo not given),-0.648
7,C=C(C)CSc1nc(N)c2c3c(sc2n1)CCC3,-1.07
8,CCCCOC(=O)CCc1nc2ccccc2[nH]1,-0.361
9,CCc1nc2c(sc3nc(N4CCOCC4)c4c(c32)CC(C)(C)OC4)c(=O)o1,-0.303
10,COc1ccccc1-n1c(N)c(C(=O)NCC2CCCO2)c2nc3ccccc3nc21 (stereo not given),1.5
11,CCC(=O)NC1(C(F)(F)F)C(=O)Nc2c1c(=O)[nH]c(=O)n2Cc1ccco1 (stereo not given),-1.08
12,Cn1c(=O)[nH]c2cc(Cl)cnc21,0.823
13,O=C(COc1ccc(-c2nnc(N3CCCCC3)c3ccccc23)cc1)N1CCCCC1,0.333
14,Cc1cccc(-c2nc(C#N)c(NC3CCCCC3)o2)c1,1.1
15,CCCCSc1nnc2n(CCc3ccccc3)c(=O)c3c4c(sc3n12)COC(C)(C)C4,1.42
16,CCCCc1nc(NCC2CCCO2)c(C#N)c2c1COC(C)(C)C2 (stereo not given),-0.8
17,Clc1ccc(-n2ncc3c(N4CCCC4)ncnc32)cc1,-3.24
18,COCCOC(=O)c1c(C)oc2ccc(OC(=O)COc3c(F)c(F)c(F)c(F)c3F)cc12,-0.212
19,CCc1cc(=O)oc2cc(C)c(CN3CCCC3)c(O)c12,-0.426
20,O=c1[nH]c2sc3c(c2c(=O)n1Cc1ccccc1)CCC3,0.896

row,SMILES,z-score
1,CCOC(=O)CCNc1n[nH]c(=O)[nH]c1=O,0.833
2,COc1ccc(C2C=C(c3ccc(C)cc3)Nc3ncnn32)cc1 (stereo not given),-1.85
3,CCc1nc(N2CCOCC2)c(C#N)c2c1CCCC2,0.0216
4,COc1ccccc1C1/C(=C(/O)c2ccc(C)cc2)C(=O)C(=O)N1CCN1CCOCC1 (stereo not given),-0.486
5,N#CC(C#N)C(c1ccsc1)c1c(-c2ccccc2)[nH][nH]c1=O (stereo not given),0.118
6,O=C(c1ccc(=O)oc1)N1CCN(C(c2ccccc2)c2ccccc2)CC1,-0.99
7,Nc1ccc2c3c(cccc13)CC2,0.938
8,COCCNC(=O)C(C#N)c1nc2ccccc2nc1N1CCN(Cc2ccc3c(c2)OCO3)CC1 (stereo not given),-1.49
9,Cc1ccc(Cn2ncc3c(N4CCN(Cc5ccc(Cl)cc5)CC4)ncnc32)cc1,-0.467
10,COC(=O)c1[nH]c2ccc(Cl)cc2c1NC(=O)C1CC1,-0.422
11,CCCOc1ccccc1C(=O)NCCCC(=O)O,0.264
12,CCCOc1cccc(C2/C(=C(/O)c3ccc(F)cc3)C(=O)C(=O)N2CCN(C)C)c1 (stereo not given),0.0201
13,CCN(CC)c1nc(C)c2c(c1C#N)CC(C)(C)OC2,-2.08
14,CCC(=O)N(Cc1cccs1)C1CCOC(C)(C)C1 (stereo not given),0.577
15,CCC(=O)Nc1c(C#N)c2nc3ccccc3nc2n1C1CCCCC1,0.5
16,O=C(CN1C(=O)c2ccccc2S1(=O)=O)NCCSCc1ccco1,0.363
17,CC12CN3CC(C)(CN(C1)C3c1ccc(Br)cc1O)C2 (stereo not given),0.885
18,Clc1ccc(COc2ccccn2)c(Cl)c1,0.311
19,CC1(C)NC(=O)N(CC(O)COc2cc3ccccc3cc2C(=O)N2CCCCC2)C1=O (stereo not given),0.439
20,Cc1ccc(N(CN2C(=O)C3CC=CCC3C2=O)C(=O)c2ccco2)cc1Cl (stereo not given),0.823

# Same assay, conditions: HeLa MKP-3 transfected, phospho-Erk imaging KS statistic; measured here: nuclear c-Myc green intensity z-score; at 10 µM; cells stimulated with TPA for 15 min
row,SMILES,z-score
1,CCOc1cccc(N2C(=O)CC(N(CCc3ccc(OC)c(OC)c3)C(=O)CC)C2=O)c1 (stereo not given),0.365
2,CCOC(=O)CNC(=O)CNC(=O)c1ccc(OCC(C)C)cc1,0.341
3,COc1cc(C(=O)Nc2ccc(O)cc2C(=O)O)ccc1OC(C)=O,0.715
4,Cc1cc(C)n(CC2CC(=O)N(c3ccc(F)c(Cl)c3)C2=O)n1 (stereo not given),0.731
5,COC(=O)c1ccc(C2/C(=C(\O)c3cccc(OC)c3)C(=O)C(=O)N2CCCN(C)C)cc1 (stereo not given),-1.05
6,CCCC(CCC(=O)Nc1ccc(C(=O)OCC)cc1)C(=O)O (stereo not given),0.519
7,C=C(C)CSc1nc(N)c2c3c(sc2n1)CCC3,1.64
8,CCCCOC(=O)CCc1nc2ccccc2[nH]1,0.108
9,CCc1nc2c(sc3nc(N4CCOCC4)c4c(c32)CC(C)(C)OC4)c(=O)o1,0.948
10,COc1ccccc1-n1c(N)c(C(=O)NCC2CCCO2)c2nc3ccccc3nc21 (stereo not given),-1.96
11,CCC(=O)NC1(C(F)(F)F)C(=O)Nc2c1c(=O)[nH]c(=O)n2Cc1ccco1 (stereo not given),0.161
12,Cn1c(=O)[nH]c2cc(Cl)cnc21,-0.334
13,O=C(COc1ccc(-c2nnc(N3CCCCC3)c3ccccc23)cc1)N1CCCCC1,-0.404
14,Cc1cccc(-c2nc(C#N)c(NC3CCCCC3)o2)c1,-0.201
15,CCCCSc1nnc2n(CCc3ccccc3)c(=O)c3c4c(sc3n12)COC(C)(C)C4,-1.24
16,CCCCc1nc(NCC2CCCO2)c(C#N)c2c1COC(C)(C)C2 (stereo not given),1.32
17,Clc1ccc(-n2ncc3c(N4CCCC4)ncnc32)cc1,1.27
18,COCCOC(=O)c1c(C)oc2ccc(OC(=O)COc3c(F)c(F)c(F)c(F)c3F)cc12,-0.943
19,CCc1cc(=O)oc2cc(C)c(CN3CCCC3)c(O)c12,-0.164
20,O=c1[nH]c2sc3c(c2c(=O)n1Cc1ccccc1)CCC3,0.335

row,SMILES,z-score
1,CCOC(=O)CCNc1n[nH]c(=O)[nH]c1=O,0.318
2,COc1ccc(C2C=C(c3ccc(C)cc3)Nc3ncnn32)cc1 (stereo not given),1.16
3,CCc1nc(N2CCOCC2)c(C#N)c2c1CCCC2,0.691
4,COc1ccccc1C1/C(=C(/O)c2ccc(C)cc2)C(=O)C(=O)N1CCN1CCOCC1 (stereo not given),-0.67
5,N#CC(C#N)C(c1ccsc1)c1c(-c2ccccc2)[nH][nH]c1=O (stereo not given),-0.0424
6,O=C(c1ccc(=O)oc1)N1CCN(C(c2ccccc2)c2ccccc2)CC1,0.461
7,Nc1ccc2c3c(cccc13)CC2,0.125
8,COCCNC(=O)C(C#N)c1nc2ccccc2nc1N1CCN(Cc2ccc3c(c2)OCO3)CC1 (stereo not given),1.08
9,Cc1ccc(Cn2ncc3c(N4CCN(Cc5ccc(Cl)cc5)CC4)ncnc32)cc1,0.343
10,COC(=O)c1[nH]c2ccc(Cl)cc2c1NC(=O)C1CC1,-0.0225
11,CCCOc1ccccc1C(=O)NCCCC(=O)O,0.35
12,CCCOc1cccc(C2/C(=C(/O)c3ccc(F)cc3)C(=O)C(=O)N2CCN(C)C)c1 (stereo not given),-1.18
13,CCN(CC)c1nc(C)c2c(c1C#N)CC(C)(C)OC2,0.916
14,CCC(=O)N(Cc1cccs1)C1CCOC(C)(C)C1 (stereo not given),-0.186
15,CCC(=O)Nc1c(C#N)c2nc3ccccc3nc2n1C1CCCCC1,-1.07
16,O=C(CN1C(=O)c2ccccc2S1(=O)=O)NCCSCc1ccco1,0.199
17,CC12CN3CC(C)(CN(C1)C3c1ccc(Br)cc1O)C2 (stereo not given),-1.75
18,Clc1ccc(COc2ccccn2)c(Cl)c1,-1.08
19,CC1(C)NC(=O)N(CC(O)COc2cc3ccccc3cc2C(=O)N2CCCCC2)C1=O (stereo not given),1.12
20,Cc1ccc(N(CN2C(=O)C3CC=CCC3C2=O)C(=O)c2ccco2)cc1Cl (stereo not given),-0.172
